Measurements as given in the supplement of paper PMC12067926.

How the values were obtained:
Assay in all cases: relative growth (AUC of 72 h growth curve relative to DMSO control, dAUC) (ratio); higher = more growth (less inhibition), active = hit call of the paper
Details in all cases: 20 µM;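 active = growth AUC significantly below the DMSO wells by Dunnett test; inactive = the rest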
Community 7 = test system: Community 7
Outline: (§1)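 Growth was followed as A600, read hourly for 72 h on a plate reader after brief shaking. Isolates from Icelandic stream sediments and Silwood Park soil, and whole sediment communities, were first grown to carrying capacity in Luria–Bertani medium and then diluted 1:100 into 96-well plates with each chemical at 20 µM (1% DMSO). Relative growth (dAUC) is the spline-integrated area under the curve scaled to the mean of the DMSO controls, and the values are averages of three biological replicates.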

Community 8 = test system: Community 8
Outline: as §1

Community 9 = test system: Community 9
Outline: as §1

[1] = test system: Flavobacterium 1 (Flavobacterium glaciei)
Outline: as §1

[2] = test system: Flavobacterium 2 (Flavobacterium succinicans)
Outline: as §1

[3] = test system: Hymenobacter 1 (Hymenobacter glaciei)
Outline: as §1

[4] = test system: Microbacterium 1 (Microbacterium arborescens)
Outline: as §1

[5] = test system: Neobacillus 1 (Neobacillus soli)
Outline: as §1

[6] = test system: Oryzobacter 1 (Oryzobacter terrae)
Outline: as §1

[7] = test system: Paenibacillus 1 (Paenibacillus castaneae)
Outline: as §1

[8] = test system: Prolinoborus 1 (Prolinoborus fasciculus)
Outline: as §1

[9] = test system: Pseudomonas 1 (Pseudomonas baetica)
Outline: as §1

[10] = test system: Pseudomonas 2 (Pseudomonas vancouverensis)
Outline: as §1

[11] = test system: Pseudomonas 3 (Pseudomonas mandelii)
Outline: as §1

[12] = test system: Pseudomonas 4 (Pseudomonas peli)
Outline: as §1

[13] = test system: Pseudomonas 5 (Pseudomonas baetica)
Outline: as §1

[14] = test system: Pseudomonas 6 (Pseudomonas sp.)
Outline: as §1

[15] = test system: Rhizobium 1 (Rhizobium herbae)
Outline: as §1

[16] = test system: Serratia 1 (Serratia sp. 2015-2462-01)
Outline: as §1

[17] = test system: Sphingomonas 2 (Sphingomonas sp.)
Outline: as §1

Measured: relative growth

CC1(C)C(C(=O)OC(C#N)c2cccc(Oc3ccccc3)c2)C1(C)C (stereo not given)
inactive: Community 7 1.09 | Community 8 1.02 | Community 9 1.05 | [1] 0.939 | [2] 0.946 | [3] 1.02 | [4] 1.03 | [5] 0.932 | [6] 1.14 | [7] 0.918 | [8] 0.893 | [9] 1.08 | [10] 1 | [11] 1.04 | [12] 0.948 | [13] 1.01 | [14] 1.01 | [15] 1.05 | [16] 1 | [17] 0.98

CC1(C)[C@H](/C=C(\Cl)C(F)(F)F)[C@@H]1C(=O)OC(C#N)c1cccc(Oc2ccccc2)c1 (stereo not given in full)
inactive: Community 7 1.19 | Community 8 1.09 | Community 9 0.956 | [1] 0.836 | [2] 0.995 | [3] 1.06 | [4] 0.995 | [5] 0.958 | [6] 1.11 | [7] 0.889 | [8] 0.983 | [9] 1.07 | [10] 1.02 | [11] 1.05 | [12] 0.999 | [13] 1.08 | [14] 1.16 | [15] 1.28 | [16] 1.01 | [17] 0.868

COc1ccc(C(=CC(=O)N2CCOCC2)c2ccc(Cl)cc2)cc1OC (mixture of isomers)
inactive: Community 7 0.947 | Community 8 0.986 | Community 9 1.03 | [1] 1.07 | [2] 0.979 | [3] 1.05 | [4] 1.03 | [5] 1.02 | [6] 1.12 | [7] 0.961 | [8] 0.994 | [9] 1.09 | [10] 0.999 | [11] 1.03 | [12] 1.01 | [13] 0.972 | [14] 0.951 | [15] 1.02 | [16] 0.978 | [17] 1.12

CC[C@H](C)[C@H]1O[C@]2(C=C[C@@H]1C)C[C@@H]1C[C@@H](C/C=C(\C)[C@@H](O[C@H]3C[C@H](OC)[C@@H](O[C@H]4C[C@H](OC)[C@@H](O)[C@H](C)O4)[C@H](C)O3)[C@@H](C)/C=C/C=C3\CO[C@@H]4[C@H](O)C(C)=C[C@@H](C(=O)O1)[C@]34O)O2.CO[C@H]1C[C@H](O[C@H]2[C@H](C)O[C@@H](O[C@@H]3/C(C)=C/C[C@@H]4C[C@@H](C[C@]5(C=C[C@H](C)[C@@H](C(C)C)O5)O4)OC(=O)[C@@H]4C=C(C)[C@@H](O)[C@H]5OC/C(=C\C=C\[C@@H]3C)[C@]54O)C[C@@H]2OC)O[C@@H](C)[C@@H]1O
active: Community 9 0.624 | [1] 0.139 | [6] 0.286 | [7] 0.317
inactive: Community 7 1.17 | Community 8 0.963 | [2] 0.975 | [3] 0.9 | [4] 0.963 | [5] 0.893 | [8] 0.894 | [9] 1.05 | [10] 1.01 | [11] 1.03 | [12] 1.02 | [13] 1.13 | [14] 1.04 | [15] 0.807 | [16] 0.958 | [17] 0.717

O=C(Nc1ccc(F)cc1F)c1cccnc1Oc1cccc(C(F)(F)F)c1
inactive: Community 7 1.04 | Community 8 0.97 | Community 9 1.11 | [1] 1.09 | [2] 1.03 | [3] 1.05 | [4] 0.997 | [5] 1.06 | [6] 1.03 | [7] 0.937 | [8] 1.03 | [9] 1.09 | [10] 1.01 | [11] 1.05 | [12] 1.01 | [13] 1.06 | [14] 1.13 | [15] 0.66 | [16] 1.02 | [17] 1.16

CC1(C)CON(Cc2ccccc2Cl)C1=O
inactive: Community 7 1.08 | Community 8 1.04 | Community 9 1.02 | [1] 1.02 | [2] 0.941 | [3] 0.974 | [4] 1 | [5] 0.965 | [6] 1.13 | [7] 0.973 | [8] 0.954 | [9] 1.01 | [10] 0.981 | [11] 1.06 | [12] 0.975 | [13] 1.06 | [14] 1.13 | [15] 0.983 | [16] 0.94 | [17] 1.15

CO/N=C(/C(=O)OC)c1ccccc1CO/N=C(\C)c1cccc(C(F)(F)F)c1
1.26: [6]
inactive: Community 7 1.05 | Community 8 0.968 | Community 9 0.784 | [1] 0.975 | [2] 0.943 | [3] 1.05 | [4] 0.99 | [5] 1 | [7] 0.9 | [8] 0.953 | [9] 1.13 | [10] 1 | [11] 1.04 | [12] 0.949 | [13] 0.978 | [14] 1.03 | [15] 0.921 | [16] 0.952 | [17] 1.1

C/C(=N\C#N)N(C)Cc1ccc(Cl)nc1
inactive: Community 7 1.02 | Community 8 1.05 | Community 9 0.986 | [1] 0.92 | [2] 1.02 | [3] 0.997 | [4] 0.997 | [5] 0.993 | [6] 1.07 | [7] 1.06 | [8] 0.963 | [9] 0.967 | [10] 1 | [11] 0.987 | [12] 0.991 | [13] 1.03 | [14] 0.981 | [15] 1.11 | [16] 0.976 | [17] 1.03

O=C(NC(=O)c1c(F)cccc1F)Nc1ccc(OC(F)(F)C(F)OC(F)(F)F)c(Cl)c1 (stereo not given)
inactive: Community 7 1.11 | Community 8 0.997 | Community 9 0.925 | [1] 0.951 | [2] 0.969 | [3] 0.944 | [4] 1.05 | [5] 0.888 | [6] 0.958 | [7] 0.957 | [8] 0.988 | [9] 1.02 | [10] 1.01 | [11] 0.99 | [12] 0.961 | [13] 0.966 | [14] 0.98 | [15] 0.952 | [16] 0.995 | [17] 1.11

CNC(=O)Oc1cccc(/N=C/N(C)C)c1
inactive: Community 7 1.15 | Community 8 1.03 | Community 9 1.07 | [1] 0.984 | [2] 0.99 | [3] 0.815 | [4] 1.02 | [5] 0.97 | [6] 1.05 | [7] 0.96 | [8] 0.966 | [9] 1.04 | [10] 0.989 | [11] 1.1 | [12] 0.942 | [13] 1.07 | [14] 1.17 | [15] 0.99 | [16] 0.97 | [17] 1.05

CCOCN(C(=O)CCl)c1c(C)cccc1CC
inactive: Community 7 0.976 | Community 8 1.02 | Community 9 1.06 | [1] 1.05 | [2] 0.946 | [3] 0.969 | [4] 1.06 | [6] 1.04 | [7] 0.928 | [9] 1.1 | [10] 0.978 | [11] 1.02 | [12] 0.966 | [13] 0.988 | [14] 1.03 | [15] 0.909 | [16] 0.95 | [17] 1.17
active: [5] 0.667
1.2: [8]

COC(=O)c1ccccc1S(=O)(=O)NC(=O)Nc1nc(C)nc(OC)n1
inactive: Community 7 0.941 | Community 8 1.1 | Community 9 1.1 | [1] 1.09 | [2] 1.08 | [3] 1.14 | [4] 1.01 | [5] 1.11 | [6] 0.997 | [7] 1.16 | [8] 1.03 | [9] 0.998 | [10] 1.01 | [11] 0.983 | [12] 1.08 | [13] 0.984 | [14] 0.905 | [15] 1.15 | [16] 1.11 | [17] 1.03

C#CCN1C(=O)COc2cc(F)c(N3C(=O)C4=C(CCCC4)C3=O)cc21
inactive: Community 7 1.07 | Community 8 1.01 | Community 9 0.923 | [1] 0.957 | [2] 0.977 | [3] 1.06 | [4] 1.04 | [5] 1.01 | [6] 1.04 | [7] 0.935 | [8] 0.972 | [9] 1.1 | [10] 1 | [11] 1.04 | [12] 0.985 | [13] 1.05 | [14] 1.05 | [15] 0.908 | [16] 0.938 | [17] 0.959

CC(C)(C)[C@@H](O)[C@H](Oc1ccc(Cl)cc1)n1cncn1
inactive: Community 7 0.988 | Community 8 1.02 | Community 9 1.09 | [1] 1.01 | [2] 1.02 | [3] 1.05 | [4] 0.963 | [5] 1.04 | [6] 1.02 | [7] 1.12 | [8] 1.02 | [10] 0.991 | [11] 0.991 | [12] 0.989 | [13] 0.963 | [14] 0.953 | [15] 1.05 | [16] 1.02 | [17] 1.08
active: [9] 0.598
